Screens as filed in PubChem BioAssay.
JMJD2A Tudor: JMJD2A Tudor domain (human) inhibition; O75164; 390,000 compounds, 4.4% hits; Potency, µM (highest dose often 114 µM), for the others: top-dose activity change, negative = inhibition, most hits filed as inhibitors; AlphaScreen JMJD2A-Tudor / H3K4me3 peptide binding; also: % is scaled to controls: 0 for no effect and ±100 for the full control effect; nearly all actives have a fitted effect of over 50% in size
Target sequence (O75164 whole entry, looked up, the tested form may be a part): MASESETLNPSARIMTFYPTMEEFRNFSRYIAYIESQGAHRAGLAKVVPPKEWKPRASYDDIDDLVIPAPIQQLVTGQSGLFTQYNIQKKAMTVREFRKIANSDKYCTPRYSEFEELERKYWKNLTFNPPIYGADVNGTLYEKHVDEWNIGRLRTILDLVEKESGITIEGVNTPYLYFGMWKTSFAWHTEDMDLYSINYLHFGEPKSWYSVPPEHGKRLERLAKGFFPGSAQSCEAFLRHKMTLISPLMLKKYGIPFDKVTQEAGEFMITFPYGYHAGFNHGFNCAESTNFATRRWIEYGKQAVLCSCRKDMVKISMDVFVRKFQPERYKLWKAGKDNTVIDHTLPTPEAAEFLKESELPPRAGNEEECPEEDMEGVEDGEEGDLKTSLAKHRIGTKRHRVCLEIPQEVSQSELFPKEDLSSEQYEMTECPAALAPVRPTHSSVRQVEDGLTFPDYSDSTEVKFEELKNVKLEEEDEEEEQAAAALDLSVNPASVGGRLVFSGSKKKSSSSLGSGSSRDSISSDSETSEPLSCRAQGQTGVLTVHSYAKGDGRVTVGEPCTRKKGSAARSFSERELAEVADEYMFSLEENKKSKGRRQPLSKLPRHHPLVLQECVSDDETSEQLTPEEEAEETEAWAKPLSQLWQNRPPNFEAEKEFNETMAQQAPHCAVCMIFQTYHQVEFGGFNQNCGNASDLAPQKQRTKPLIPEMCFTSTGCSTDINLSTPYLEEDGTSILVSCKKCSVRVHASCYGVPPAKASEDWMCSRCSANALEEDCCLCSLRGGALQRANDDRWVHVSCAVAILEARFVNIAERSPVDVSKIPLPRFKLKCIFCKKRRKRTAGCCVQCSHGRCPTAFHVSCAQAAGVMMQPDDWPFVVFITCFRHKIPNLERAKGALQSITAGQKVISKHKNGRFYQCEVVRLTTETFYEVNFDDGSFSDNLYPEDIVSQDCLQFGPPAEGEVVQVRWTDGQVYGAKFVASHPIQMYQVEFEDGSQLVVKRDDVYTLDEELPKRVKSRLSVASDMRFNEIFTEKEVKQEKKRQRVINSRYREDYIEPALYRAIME
HP1b binding inh: blocks HP1-beta chromodomain binding to methylated histone tails; P83916; AlphaScreen HP1-beta / biotin-H3K9me3 peptide binding; Potency, µM (top dose mostly 114 µM), for the others: at the highest dose activity change, negative = inhibition, most hits filed as inhibitors; 390,000 compounds, 0.56% hits; AID 540317; also: nearly all actives have a fitted effect of over 70% in size
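Compound inhibition of the preformed complex between 50 nM HP1-beta and 50 nM biotinylated H3K9me3 peptide was read by AlphaScreen. Buffer was PBS pH 7.4 with 0.01% Tween-20. Incubations ran 30 min at room temperature, with 10 ug/mL donor/acceptor beads.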
G9a inh: inhibitors of human histone lysine methyltransferase G9a; Potency, µM (series often up to 102 µM), for the others: at the highest dose activity, negative = inhibition, actives largely listed as inhibitors; G9a H3K9 monomethylation, AlphaScreen, 2 h; AID 504332; 350,000 compounds, 8.8% hits; also: % is scaled to controls: 0 for no effect and ±100 for the full control effect; nearly all actives have a fitted effect of over 75% in size
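Using a bead-based AlphaScreen, monomethylated H3K9 product from 2 h room-temperature reactions (G9a 20 nM, peptide 500 nM, SAM 20 uM) was detected with 0.5 ug/mL rabbit anti-H3K9me1 antibody.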
BAZ2B inh: blocks human BAZ2B; 360,000 compounds, 4.4% hits; AlphaScreen BAZ2B-H3K14Ac peptide displacement; AID 504333; Potency, µM (doses to about 114 µM), for the others: at the highest dose activity change, negative = inhibition, actives largely listed as inhibitors; also: % is scaled to controls: 0 for no effect and ±100 for the full control effect; nearly all actives have a fitted effect of over 60% in size
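Compounds, titrated to a top concentration of 110 uM, were incubated 30 min at room temperature with preformed BAZ2B/acetyl-K14 H3 peptide complex (50 nM each). Proximity signal was measured by AlphaScreen after 20 min with beads.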
Sfp PPTase inh: Sfp phosphopantetheinyl transferase inhibition. Q9F4F7. Biochemical Sfp PPTase activity, qHTS. Potency, µM, for the others: largest response in the series, negative = inhibition, hits mostly inhibitors. 310,000 compounds, 3.5% hits. AID 1490;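 also: the enzyme is Sfp with the accession as filed and its product quenches rhodamine fluorescence; 0% = enzyme reaction without inhibitor and -100% = no enzyme wells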
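Step 1, compound plus 15 nM Sfp-PPTase, 15 min, room temperature. Step 2, add rhodamine-CoA (5 uM) and BHQ-2-YbbR (12.5 uM). Step 3, read 525/598 nm fluorescence at 0 and 30 min.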
L3MBTL1 block: blocks human L3MBTL1; AlphaScreen L3MBTL1–H3K9me1 peptide binding; Q9Y468; 230,000 compounds, 0.66% hits; Potency, µM (top dose mostly 57.1 µM), for the others: at the highest dose activity, negative = inhibition, usual class: inhibitors; also: % is scaled to controls: 0 for no effect and ±100 for the full control effect; nearly all actives have a fitted effect of over 60% in size
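L3MBTL1 (50 nM) pre-complexed 30 min with biotinylated H3(1-15)K9me1 peptide (75 nM), then compounds added for 30 min at room temperature; AlphaScreen streptavidin donor/nickel chelate acceptor beads (10 ug/mL final) read after 30 min dark incubation.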
Numbers without * were called inactive; ? = inconclusive; . = not tested or not shown; ! = not active in a repeat; [ ] = remark or other dose. Rows were chosen to be rich in hits. Some 12% of all compounds tested hit in one or more screens of this group. Calls follow the shape of the dose curve; as a rule, active = well fitted curve in the direction sought with a large enough effect; inconclusive = small, poorly fitted or top-dose-only effect, or another doubt; inactive = no such curve, though single readings can be large; an effect the other way counts as inactive or inconclusive. Potency is read from the fitted curve at half-maximal effect.

SMILES	JMJD2A Tudor	HP1b binding inh	G9a inh	BAZ2B inh	Sfp PPTase inh	L3MBTL1 block
COc1cc2c3cc1Oc1c(OC)c(OC)cc4c1[C@@H](Cc1ccc(O)c(c1)Oc1ccc(cc1)C[C@@H]3N(C)CC2)N(C)CC4	.	.	.	.	12%	.
O=C(COC(=O)c1cccc(S(=O)(=O)N2CCN(c3ccccc3)CC2)c1)NCc1ccco1	22µM*	-54%	45µM*	45µM*	-19%	?
CC(C)C[C@H](N)c1nnc(S(=O)(=O)Cc2ccc(F)cc2)o1	-12%	55%	?	-26%	14µM*	-2%
COc1ccc(Nc2nnc(SCC(=O)Nc3ccc4[nH]c(=O)[nH]c4c3)s2)cc1	-26%	18%	16µM*	-5%	-15%	-4%
Cc1ccccc1C(=O)Nc1cccc(NC(=O)c2ccc(-c3ccc(Br)cc3)o2)c1	-4%	11%	8%[2.33 µM]	3%	?	.
CCOc1cccc(CC(=O)NCc2ccc3c(c2)CCN3C(=O)c2cccc(C)c2)c1OCC	-28%	32%	-38%[59 µM]	-26%	.	.
C=Cc1c(C)c2cc3[nH]c(cc4nc(cc5nc(cc1[nH]2)C(C)=C5CCC(=O)O)C(CCC(=O)O)=C4C)c(C)c3C=C	20µM*	193%	5%[59 µM]	40µM*	0%	42%
c1coc(Cn2c(SCc3nc4ccccc4[nH]3)nnc2-c2cnccn2)c1	?	39%	32µM*	-9%	-1%	-5%
Cc1ccc(-n2c(=O)cc(N3CCN(c4ccccc4Cl)CC3)[nH]c2=O)cc1	-11%	6%[57 µM]	2%[59 µM]	2%	.	.
COc1ccc(C(=O)NCCc2c[nH]c3ccccc23)cc1S(=O)(=O)N1CCCCC1C (stereo unspecified)	?	-11%	2.8µM*	-39%	.	-1%
CC(=O)Nc1ccc(NC(=O)COC(=O)c2c3c(nc4ccccc24)CCN(Cc2ccccc2)C3)cc1	-31%[57.1 µM]	-25%	50µM*	-32%	4%	-11%
O=C(CCN1CCCCCC1)Nc1ccccc1F	-6%	24%	.	.	.	.
Oc1cc(O)c2c(c1)O[C@H](c1ccc(O)c(O)c1)[C@@H](O)C2	-10%	20%	28µM*!	0%	-18%	.
COc1ccc(CCn2c(NN=C(C)C)nc3c2c(=O)[nH]c(=O)n3C)cc1	-32%	26%	-45%[59 µM]	?	56µM*	.
O=C(Nc1ccc(Cc2ccncc2)cc1)c1ccc([N+](=O)[O-])o1	-17%	20%	.	?	10%	.
COc1ccc(NC(=O)CN(C)C(=O)c2ccc3[nH]c4c(c3c2)CC(C)CC4)cc1 (stereo unspecified)	?	?	45µM*	?	.	-27%
CCOC(=O)C1=C(C)N=C2SC(C(=O)OC)=CC(=O)N2C1c1ccc(F)cc1 (stereo unspecified)	25µM*	?	?	?	?	-2%
CC1=C(C#N)C(=O)NC(=O)/C1=C\c1ccc(-c2cc(C)c(C)cc2[N+](=O)[O-])o1	56µM*	?	10µM*	45µM*	50µM*	?
CC1(C)CC(NS(=O)(=O)OCC(Cl)(Cl)Cl)c2cc(C#N)ccc2O1 (stereo unspecified)	32µM*	22%	-1%	0%	22%	8%
Cc1ccccc1OCC(=O)NC1=NCCS1	-8%	39%	28µM*	-29%	15%	.
CN1CCN(CCCNC(=O)c2ccc(/C=C3/Sc4ccccc4N(Cc4cccc(Cl)c4)C3=O)cc2)CC1	?	-14%	40µM*	?	50µM*	.
CC(OC(=O)c1ccc2c(c1)OCCO2)C(=O)c1ccccc1 (stereo unspecified)	22%	55%	14%	7%	.	15%
N#Cc1c(NC(=O)CSc2ncc(-c3ccccc3)n2CC2CCCO2)sc2c1CCCC2 (stereo unspecified)	?	-26%	11µM*	?	15%	-3%
Cc1cccc(-c2nc(CC(=O)Nc3cccc(S(=O)(=O)NC4=NCCC4)c3)cs2)c1	-19%	20%	?	3%	.	-4%
CCOC(=O)CNC(=O)CSc1nc(N)cc(N)n1	-10%	20%	-2%[59 µM]	-1%	18%	37%[11.4 µM]
SMILES	JMJD2A Tudor	HP1b binding inh	G9a inh	BAZ2B inh	Sfp PPTase inh	L3MBTL1 block
C=CCNc1nc(C(=O)OCC(=O)c2ccc(C)c([N+](=O)[O-])c2)cs1	-24%	-13%	13%	50µM*	6%	.
COC(=O)c1ccccc1S(=O)(=O)N1CCc2nc(COc3ccccc3)c3c(c2C1)CO[C@@H](C)C3	.	.	.	.	-9%	.
C#CCOCCOCCOCCNc1nc(N2CCOCC2)nc(N2CCN(C(=O)Cn3cc(CCCN=C(N)N)nn3)CC2)n1	-4%	30%	?	-2%	13%	8%
CCn1c(CC(=O)Nc2cccc(OC)c2)nnc1SCC(=O)N1CCN(c2ccccc2)CC1	-25%	6%	13µM*	-28%	11%	24%[11.4 µM]
CCOc1ccc(CNC(=O)Cn2cc3c(n2)-c2c(oc(C(=O)N4CCOCC4)c2C)CC3)cc1	56µM*	27%	?	?	.	.
CCCOc1ccc(/C(O)=C2/C(=O)C(=O)N(CCOC)C2c2cccnc2)cc1 (stereo unspecified)	.	.	?	-9%	-2%	14%
O=C(c1cc([N+](=O)[O-])ccc1N1CCOCC1)N1CCN(S(=O)(=O)c2ccc(F)cc2)CC1	-11%	39%	3%[59 µM]	10%	.	2%
CC1CCCN(C(=O)COC(=O)c2cc([N+](=O)[O-])ccc2N2CCOCC2)C1 (stereo unspecified)	-21%	-26%	?	5%	.	7%
Cc1ccccc1/C=N/n1c(-c2cc(-c3ccccc3)n[nH]2)n[nH]c1=S	?	39%	?	0%	56µM*	.
CCN(CC)c1ccc(CNS(=O)(=O)c2cc3c(cc2C)NC(=O)CO3)cc1	?	8%[57 µM]	14µM*	-36%	.	.
Cn1nnnc1Sc1ncnc2scc(-c3ccc(S(C)(=O)=O)cc3)c12	-5%	.	.	.	.	.
CC1CCN(CC(O)COc2ccc(-c3ccccc3)cc2)CC1 (stereo unspecified)	-6%	32%	?	-7%	7%	-2%
CCC1(c2ccc(F)cc2)NC(=O)N(CC(=O)NCc2ccccc2Cl)C1=O (stereo unspecified)	-7%	35%	24%[2.33 µM]	-2%	13%	.
COC(=O)C1=C(C)NC(=O)/C1=C\c1cc(C)n(-c2ccc(F)cc2)c1C	?	-20%	.	?	35µM*	-7%
Cc1ccc(C(=O)/C=C/c2ccc(-c3ccccc3[N+](=O)[O-])o2)cc1	?	?	25µM*	25µM*	-14%	-19%
O=C(NC(=S)N1CCCCCC1)C1CC1	-24%	6%	28µM*	0%	-26%	-2%
C[C@H](N)CCCC(C)(C)O	.	.	13%[21.5 µM]	.	11%	.
COCCN(CC(=O)Nc1cccc(S(=O)(=O)N2CCCC2)c1)Cc1nc2ccccc2c(=O)[nH]1	-22%	15%	50µM*	12%	.	7%
O=C(CCc1ccc(Oc2cc([N+](=O)[O-])cc([N+](=O)[O-])c2)cc1)Nc1cccc(Cl)c1	-29%	?	8.9µM*	?	2%	-10%
COc1ccc(NC(=O)CN2C(=O)COc3ccc(S(=O)(=O)Nc4ccccc4)cc32)cc1	-17%	24%	-9%[59 µM]	-22%	.	.
